In PubChem BioAssay (NCI):
Compounds without any hit were thinned out: in the full panel of roughly 79,000, 15% have a hit. Active and inactive are the calls of the source. Rule as the data show it: active = growth inhibition above about 70%; inactive = the rest.

Columns and labels:
[1] = NCI Yeast Anticancer Drug Screen. Data for the rad52 strain (AID 147);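 also: 0% = growth of vehicle-treated control cultures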; conditions: S. cerevisiae rad52 mutant growth inhibition, active compounds read high
Method in brief: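 Growth of repair-deficient yeast cells was compared between compound-treated and vehicle-treated cultures to give percent inhibition.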

[2] = NCI Yeast Anticancer Drug Screen. Data for the wt1 strain (AID 149);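 also: 0% = growth of vehicle-treated wt1 cultures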; conditions: S. cerevisiae wt1 strain (SPY 50644) growth inhibition, active compounds read high
Method in brief: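 The wt1 strain was treated with compounds, and growth was compared with vehicle-treated cultures to give inhibition.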

[3] = NCI Yeast Anticancer Drug Screen. Data for the mgt1 strain (AID 153); conditions: S. cerevisiae mgt1 mutant growth inhibition, active compounds read high
Method in brief: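 Compounds were applied to mgt1 mutant yeast, and growth was then compared against vehicle-treated control cultures to give percent inhibition.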

[4] = NCI Yeast Anticancer Drug Screen. Data for the rad50 strain (AID 155);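 also: 0% = growth of vehicle-only cultures of the same strain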; conditions: S. cerevisiae rad50 strain growth inhibition, active compounds read high
Method in brief: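 Cells are treated with compound, grown, and their growth is then scored against vehicle-only cultures of the same repair-deficient yeast strain.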

[5] = NCI Yeast Anticancer Drug Screen. Data for the mec2-1 strain (AID 157); conditions: S. cerevisiae mec2-1 strain, active compounds read high
Method in brief: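 Compounds were applied to mec2-1 yeast cells. Their growth was then compared with that of vehicle-treated cultures to give growth inhibition.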

[6] = NCI Yeast Anticancer Drug Screen. Data for the rad14 strain (AID 159);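 also: 0% = growth of vehicle-treated control cultures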; conditions: S. cerevisiae rad14 strain growth inhibition, active compounds read high
Method in brief: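 Readout: yeast growth inhibition, referenced to vehicle-only cultures. Strain bears a defined alteration in DNA damage repair.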

[7] = NCI Yeast Anticancer Drug Screen. Data for the sgs1 mgt1 strain (AID 161);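 also: 0% = growth of cultures given vehicle only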; conditions: S. cerevisiae sgs1 mgt1 strain, active compounds read high
Method in brief: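 Compounds are added to genetically altered yeast, and growth is compared with cultures given vehicle alone to give percent inhibition.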

[8] = NCI Yeast Anticancer Drug Screen. Data for the CLN2oe strain (AID 163);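 also: 0% = growth of vehicle-only control cultures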; conditions: S. cerevisiae CLN2oe strain, active compounds read high
Method in brief: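 Cells of an engineered yeast line with disturbed cell-cycle regulation are treated with compound. Inhibition of growth is then calculated relative to the vehicle-treated reference.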

[9] = NCI Yeast Anticancer Drug Screen. Data for the cln2 rad14 strain (AID 165);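 also: 0% = growth equal to vehicle treated cultures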; conditions: S. cerevisiae cln2 rad14 strain, active compounds read high
Method in brief: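 Strain: cln2 rad14 yeast, altered in cell cycle control and DNA damage repair. Read-out: growth inhibition vs vehicle.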

[10] = NCI Yeast Anticancer Drug Screen. Data for the bub3 strain (AID 167); conditions: S. cerevisiae bub3 mutant strain, active compounds read high
Method in brief: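 Part of a panel of yeast mutants defective in DNA damage repair or cell cycle regulation. Each strain is grown with compound, and inhibition is calculated relative to solvent-treated cultures.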

[11] = NCI Yeast Anticancer Drug Screen. Data for the wt2 strain (AID 169);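 also: 0% = growth of vehicle-treated yeast cultures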; conditions: S. cerevisiae wt2 strain growth inhibition, active compounds read high
Method in brief: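 Growth of compound-treated yeast is measured and expressed as inhibition relative to vehicle-only controls.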

[12] = NCI Yeast Anticancer Drug Screen. Data for the mlh1 strain (AID 171);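 also: 0% = growth of vehicle-treated control cultures of the same strain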; conditions: S. cerevisiae mlh1 strain growth inhibition, active compounds read high
Method in brief: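 Test agents were incubated with yeast bearing a defined DNA damage repair or cell cycle control alteration; values are growth inhibition normalised to vehicle-treated cultures.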

[13] = NCI Yeast Anticancer Drug Screen. Data for the sgs1 strain (AID 173);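 also: 0% = growth of vehicle-only control cultures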; conditions: S. cerevisiae sgs1 mutant, active compounds read high
Method in brief: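 Strain with an altered DNA repair or cell cycle pathway exposed to compound. Growth then measured. Value = inhibition versus vehicle control.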

[14] = NCI Yeast Anticancer Drug Screen. Data for the mlh1 rad18 strain (AID 175); conditions: S. cerevisiae mlh1 rad18 strain growth inhibition, active compounds read high
Method in brief: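 A repair-deficient yeast strain is exposed to test compound, and growth is scored relative to vehicle-treated controls.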

[15] = NCI Yeast Anticancer Drug Screen. Data for the rad18 strain (AID 177); conditions: S. cerevisiae rad18 mutant growth inhibition, active compounds read high
Method in brief: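 DNA-repair-defective yeast; compound treatment; growth inhibition scored against vehicle.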

[16] = at 5.0 µM (retest, dose inferred, filed as 0.5)
[17] = at 50.0 µM (retest, dose inferred, filed as 5.0)

Measured: growth inhibition

O=C1C2C(C(=O)N1c1ccc(OCc3ccccc3)cc1)C1c3ccccc3C2C2CCCCN21 (stereo not drawn)
inactive: [1]; at 1.2 µM -3% | [1]; at 3.7 µM 1% | [1]; at 11.0 µM 3% | [1]; at 33.0 µM 12% | [2]; at 1.2 µM -6% | [2]; at 3.7 µM -7% | [2]; at 11.0 µM -10% | [2]; at 33.0 µM -10% | [3]; at 1.2 µM 4% | [3]; at 3.7 µM 4% | [3]; at 11.0 µM -11% | [3]; at 33.0 µM 2% | [4]; at 1.2 µM 3% | [4]; at 3.7 µM 11% | [4]; [16] 3% | [4]; at 11.0 µM 13% | [4]; at 33.0 µM 41% | [4]; [17] 50% | [5]; at 1.2 µM -7% | [5]; at 3.7 µM -6% | [5]; [16] -5% | [5]; at 11.0 µM -6% | [5]; at 33.0 µM 2% | [5]; [17] 19% | [5]; at 50.0 µM -8.75% | [6]; at 1.2 µM -2% | [6]; at 3.7 µM 3% | [6]; at 11.0 µM 4% | [6]; at 33.0 µM 35% | [7]; [16] 1% | [7]; [17] 61% | [8]; at 1.2 µM -5% | [8]; at 3.7 µM -10% | [8]; at 11.0 µM -12% | [8]; at 33.0 µM -12% | [8]; at 100.0 µM 56% | [9]; [16] -14% | [9]; [17] -15% | [9]; at 50.0 µM 4.85% | [10]; at 1.2 µM -4% | [10]; at 3.7 µM -8% | [10]; [16] -5% | [10]; at 11.0 µM -1% | [10]; at 33.0 µM 23% | [10]; [17] 47% | [11]; at 1.2 µM -3% | [11]; at 3.7 µM -4% | [11]; at 11.0 µM -6% | [11]; at 33.0 µM 18% | [12]; at 1.2 µM 1% | [12]; at 3.7 µM 4% | [12]; at 11.0 µM 0% | [12]; at 33.0 µM 28% | [13]; at 1.2 µM -2% | [13]; at 3.7 µM -1% | [13]; at 11.0 µM -2% | [13]; at 33.0 µM 19% | [14]; [16] -6% | [14]; [17] 69% | [15]; at 1.2 µM -3% | [15]; at 3.7 µM 12% | [15]; at 11.0 µM 8% | [15]; at 33.0 µM 24%
active: [1]; at 100.0 µM 79% | [2]; at 100.0 µM 75% | [3]; at 100.0 µM 95% | [4]; at 50.0 µM 80.8% | [4]; at 100.0 µM 94% | [5]; at 100.0 µM 93% | [6]; at 100.0 µM 97% | [7]; at 50.0 µM 90.7% | [10]; at 50.0 µM 83.3% | [10]; at 100.0 µM 88% | [11]; at 100.0 µM 94% | [12]; at 100.0 µM 95% | [13]; at 100.0 µM 94% | [14]; at 50.0 µM 90.9% | [15]; at 100.0 µM 81%
